Assay results: PubChem BioAssay AID602350 (Broad Institute, 2012)
Potency and affinity values are given separately. Calls of active or inactive are those of the source.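 How the source made its calls: active means absorbance falls by 30% or more versus neutral controls, with a potency fitted within twice the top valid dose; inconclusive means no clear call, values can overlap the other calls; inactive means change opposite to expected direction, plus the rest.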

Biological target: Protein disulfide-isomerase (Homo sapiens) (UniProt P07237)
Sequence (P07237 whole entry, looked up): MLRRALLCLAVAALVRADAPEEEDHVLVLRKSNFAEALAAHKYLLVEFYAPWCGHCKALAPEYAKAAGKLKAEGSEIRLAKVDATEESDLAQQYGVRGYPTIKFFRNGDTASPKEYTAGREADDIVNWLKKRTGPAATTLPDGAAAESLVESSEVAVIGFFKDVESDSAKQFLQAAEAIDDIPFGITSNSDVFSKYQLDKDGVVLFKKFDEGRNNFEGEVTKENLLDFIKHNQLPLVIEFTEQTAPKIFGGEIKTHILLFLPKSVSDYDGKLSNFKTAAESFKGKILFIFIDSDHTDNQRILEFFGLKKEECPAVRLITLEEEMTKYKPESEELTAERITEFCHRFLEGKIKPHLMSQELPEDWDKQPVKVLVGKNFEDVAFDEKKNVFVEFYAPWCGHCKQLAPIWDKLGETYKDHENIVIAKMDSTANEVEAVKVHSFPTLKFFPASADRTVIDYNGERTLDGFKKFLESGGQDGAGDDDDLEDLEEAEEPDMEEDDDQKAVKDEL
Test: PDI inhibitors, insulin aggregation turbidity, dose response, biochemical, absorbance, cherry-picked samples (AID 602350)
Conditions: recombinant PDI insulin aggregation, absorbance 650 nm, 90 min; series mostly up to 19.5 µM

outcome, inactive:
O=c1cc(CN2CCN(S(=O)(=O)/C=C/c3ccccc3)CC2)c2ccc(O)cc2o1, Cc1ccc(N(Cc2ccccc2)C(=O)c2cccc(S(=O)(=O)N3CC(C)OC(C)C3)c2)cc1 (centres undefined), CCCCn1c(SCC(=O)NC2CCS(=O)(=O)C2)nc2ccccc2c1=O (centres undefined), CCOC(=O)C1(CCOc2ccccc2)CCN(Cc2ccc(C(=O)OC)cc2)CC1, CCOC(=O)C1(C)CCCN(C(=O)c2cccc(Cl)c2)C1 (centres undefined), CC[C@]12c3[nH]c4cc(-c5ccco5)ccc4c3CCN1C(=O)[C@@H](CC(=O)NCC13CC4CC(CC(C4)C1)C3)C[C@@H]2C(=O)N1CCN(C(=O)c2ccco2)CC1, O=C(NCCCN1CCOCC1)C(Sc1ccccc1)c1ccccc1 (centres undefined), O=C(Cc1ccccc1)Nc1cccc(C(=O)N/N=C/c2ccco2)c1, CCOc1ccc2nc(NS(=O)(=O)Cc3ccccc3)sc2c1, Cn1nccc1C(=O)Nc1ccc(S(=O)(=O)N2CCCC2)cc1, Cc1ccc(O)c(NC(=O)CSc2n[nH]c(-c3ccccc3)n2)c1, CN(C1=NC(=O)C(CC(=O)Nc2ccc(Br)cc2)S1)c1ccc(O)cc1 (centres undefined), C[C@@H](CN1C2=NC[C@H](Cc3ccc(O)cc3)N2C[C@H]1Cc1ccc(O)cc1)NC(=O)CCC1CCCCC1, O=C(NCc1cccs1)C1CC(c2ccc(F)cc2)=NO1 (centres undefined), FC(F)(F)c1cccc(NC(=S)NCc2ccccn2)c1, NC(=O)c1nsc(C(=O)N(CC(=O)NCc2ccc(F)cc2)Cc2ccco2)c1N, Cc1ccc(NC(=O)NC(=O)CN2CCC(C(N)=O)CC2)c(C)c1, COc1cccc(/C=N/NC(=O)CNC(=O)C(c2ccccc2)c2ccccc2)c1O, CC1(c2ccc3ccccc3c2)NC(=O)N(CC(=O)Nc2cccc(S(=O)(=O)N3CCOCC3)c2)C1=O (centres undefined), O=C(CSc1n[nH]c(-c2ccccc2)n1)Nc1ccccc1O, CC1CCCN(c2cc3c(cc2[N+](=O)[O-])C(=O)N(c2ccccc2)C3=O)C1 (centres undefined), O=C(NC1CCCCC1)C1CCN(S(=O)(=O)c2cccs2)CC1, CCCN(CCC)S(=O)(=O)c1ccc(C(=O)Nc2nnc(COC)o2)cc1, CCOC(=O)C1(CC2CC2)CCN(Cc2cc(Cl)c(O)c(OC)c2)CC1, CCCNC(=O)Cn1c(-c2ccc(F)cc2)cc(C(=O)OCC)c1C, CCC(=O)N1CCc2cc(S(=O)(=O)CCC(=O)NCc3ccco3)ccc21, O=C(CCc1nc(-c2ccccc2F)no1)Nc1ccc(Oc2ccccc2)cc1, CCOc1ccc(C(=O)NCC(=O)OCC(=O)N(C)CC(=O)Nc2ccccc2CC)cc1OCC, C[C@H](CO)N1C[C@H](C)[C@@H](CN(C)S(=O)(=O)c2ccc(F)cc2)Oc2ccc(NC(=O)Cc3ccccc3)cc2C1=O, O=C(CCS(=O)(=O)c1ccccc1)N(CCCN1CCOCC1)c1nc2ccccc2s1, COc1ccc(CN(C)C[C@@H]2Oc3c(NS(C)(=O)=O)cccc3C(=O)N([C@H](C)CO)C[C@H]2C)cc1, CCN1CCN(Cc2ccc(NC(=O)c3cc(NC(=O)c4cc(-c5ccc(OC)cc5)n[nH]4)cc(OC)c3)cc2C(F)(F)F)CC1, O=C(NC(=S)Nc1cccc(NC(=O)c2ccccc2)c1)c1cccc([N+](=O)[O-])c1, Cc1cc(NC(=O)COC(=O)C2CC(=O)N(c3ccccc3)C2)no1 (centres undefined), COc1ccc(C[C@@H]2CN3C(=NC[C@@H]3Cc3ccc(O)cc3)N2C[C@H](C)NC(=O)CCC2CCCCC2)cc1, Cc1noc(C)c1S(=O)(=O)Nc1ccc2c(c1)CC(=O)N([C@H](C)CO)C[C@@H](C)[C@H](CN(C)S(=O)(=O)c1ccc(F)cc1)O2, CC1CC(C)CN(C(=O)COC(=O)c2ccc[nH]c2=O)C1 (centres undefined), COc1ccc(OC)c(CN2CCN(Cc3cc(=O)oc4cc(O)ccc34)CC2)c1, Cc1cc(C)c2c(=O)n3c(nc2c1)C(Cc1ccc(O)cc1)NC(=O)c1cccnc1-3 (centres undefined)
